From PubChem BioAssay AID1159580 (chemical genetic matrix, 2015)
Values joined by “and” are separate entries in the source; they are usually repeats but may differ in a detail not shown here. Identical values can stand only once. Hit rate of the full screen: of about 5,500 compounds, about 2,000 (36%) were called active. Inconclusive results (about 18%) are left out. Cut-off read from the data, not from the text of the source: active = normalized growth mostly below about 0.91 (no sharp cut-off); inconclusive = no clear call, values can overlap the other calls; inactive = mostly above about 0.92. Some of the results follow.

Assay: chemical genetic growth profiling, strain panel (AID 1159580);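 note: tested at 20 µM; growth read once vehicle control cultures reached saturation at 30 °C; 1 = growth at the plate median or of vehicle wells; lower values mean less growth of the strain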
Settings: S. cerevisiae deletion strains, growth OD

Measured: normalized growth

CC(C)=CCCC1(C)C=Cc2c(O)c3c(c(CC=C(C)C)c2O1)OC12C(=CCCC1C(C)(C)O[C@@]2(C/C=C(\C)C(=O)O)C(=O)O)C3=O (some centres not stated)
0.501 (active) and 0.921 (inactive): locus YHR030C, strain SLT2, stronger effect = lower value
active: locus YAL026C, strain drs2, stronger effect = lower value 0.813 | locus YAL030W, strain snc1, stronger effect = lower value 0.915 | locus YBL061C, strain skt5, stronger effect = lower value 0.918 | locus YBR009C, strain hhf1, stronger effect = lower value 0.86 | locus YBR023C, strain chs3, stronger effect = lower value 0.844 | locus YBR229C, strain ROT2, stronger effect = lower value 0.903 | locus YBR231C, strain swc5, stronger effect = lower value 0.861 | locus YCL011C, strain gbp2, stronger effect = lower value 0.887 | locus YCL029C, strain bik1, stronger effect = lower value 0.907 | locus YDL035C, strain GPR1, stronger effect = lower value 0.782 | locus YDL074C, strain BRE1, stronger effect = lower value 0.685 | locus YDL101C, strain DUN1, stronger effect = lower value 0.834 | locus YDL192W, strain arf1, stronger effect = lower value 0.766 | locus YDR101C, strain arx1, stronger effect = lower value 0.869 | locus YDR137W, strain rgp1, stronger effect = lower value 0.498 | locus YDR159W, strain sac3, stronger effect = lower value 0.694 | locus YDR162C, strain NBP2, stronger effect = lower value 0.377 | locus YDR297W, strain sur2, stronger effect = lower value 0.861 | locus YDR318W, strain mcm21, stronger effect = lower value 0.81 | locus YDR335W, strain msn5, stronger effect = lower value 0.881 | locus YDR388W, stronger effect = lower value 0.884 | locus YDR392W, strain spt3, stronger effect = lower value 0.283 | locus YDR502C, strain sam2, stronger effect = lower value 0.864 | locus YEL003W, strain gim4, stronger effect = lower value 0.907 | locus YEL061C, strain CIN8, stronger effect = lower value 0.89 | locus YER015W, strain faa2, stronger effect = lower value 0.84 | locus YER111C, strain swi4, stronger effect = lower value 0.91 | locus YER155C, strain BEM2 (second series), stronger effect = lower value 0.546 | locus YER155C, strain BEM2, stronger effect = lower value 0.879 | locus YER167W, strain BCK2, stronger effect = lower value 0.807 | locus YGL086W, strain mad1, stronger effect = lower value 0.851 | locus YGL173C, strain kem1, stronger effect = lower value 0.701 | locus YGL248W, strain PDE1, stronger effect = lower value 0.792 | locus YGL253W, strain hxk2, stronger effect = lower value 0.85 | locus YGR078C, strain PAC10, stronger effect = lower value 0.753 | locus YGR135W, strain pre9, stronger effect = lower value 0.863 | locus YHR027C, strain rpn1, stronger effect = lower value 0.814 | locus YHR129C, strain ARP1, stronger effect = lower value 0.808 | locus YHR142W, strain chs7, stronger effect = lower value 0.702 | locus YIL066C, strain RNR3, stronger effect = lower value 0.804 | locus YJL095W, strain BCK1 (second series), stronger effect = lower value 0.609 | locus YJL164C, strain tpk1, stronger effect = lower value 0.86 | locus YJL166W, strain qcr8, stronger effect = lower value 0.851 | locus YJL187C, strain SWE1 (second series), stronger effect = lower value 0.789 | locus YJR043C, strain POL32, stronger effect = lower value 0.822 | locus YKL160W, strain elf1, stronger effect = lower value 0.896 | locus YKR001C, strain vps1, stronger effect = lower value 0.739 | locus YLR027C, strain aat2, stronger effect = lower value 0.911 | locus YLR039C, strain RIC1, stronger effect = lower value 0.366 | locus YLR058C, strain SHM2, stronger effect = lower value 0.803 | locus YLR221C, strain rsa3, stronger effect = lower value 0.823 | locus YLR262C, strain YPT6 (second series), stronger effect = lower value 0.402 | locus YLR268W, strain sec22, stronger effect = lower value 0.772 | locus YLR320W, strain mms22, stronger effect = lower value 0.646 | locus YLR330W, strain CHS5, stronger effect = lower value 0.845 | locus YLR342W, strain FKS1 (second series), stronger effect = lower value 0.77 | locus YLR342W, strain FKS1, stronger effect = lower value 0.818 | locus YLR371W, strain rom2, stronger effect = lower value 0.738 | locus YLR418C, strain cdc73, stronger effect = lower value 0.509 | locus YML016C, strain PPZ1, stronger effect = lower value 0.907 | locus YML032C, strain rad52, stronger effect = lower value 0.828 | locus YMR058W, strain fet3, stronger effect = lower value 0.258 | locus YMR125W, strain sto1, stronger effect = lower value 0.848 | locus YMR205C, strain PFK2, stronger effect = lower value 0.812 | locus YMR223W, strain ubp8, stronger effect = lower value 0.825 | locus YMR231W, strain pep5, stronger effect = lower value 0.762 | locus YMR307W, strain GAS1, stronger effect = lower value 0.317 | locus YNL071W, strain lat1, stronger effect = lower value 0.463 | locus YNL128W, strain TEP1, stronger effect = lower value 0.797 | locus YNL153C, strain GIM3, stronger effect = lower value 0.847 | locus YNL209W, strain ssb2, stronger effect = lower value 0.783 | locus YNL233W, strain BNI4, stronger effect = lower value 0.823 | locus YNL307C, strain MCK1, stronger effect = lower value 0.437 | locus YNL322C, strain KRE1, stronger effect = lower value 0.923 | locus YNR052C, strain pop2, stronger effect = lower value 0.846 | locus YOL147C, strain pex11, stronger effect = lower value 0.867 | locus YOR061W, strain CKA2, stronger effect = lower value 0.831 | locus YOR069W, strain VPS5, stronger effect = lower value 0.847 | locus YOR106W, strain vam3, stronger effect = lower value 0.697 | locus YOR144C, strain elg1, stronger effect = lower value 0.888 | locus YOR184W, strain ser1, stronger effect = lower value 0.632 | locus YOR270C, strain vph1, stronger effect = lower value 0.517 | locus YPL051W, strain arl3, stronger effect = lower value 0.664 | locus YPL055C, strain LGE1, stronger effect = lower value 0.734 | locus YPR163C, strain tif3, stronger effect = lower value 0.524 | strain wtn01, stronger effect = lower value 0.817
inactive: locus YAL021C, strain ccr4, stronger effect = lower value 0.996 | locus YBR021W, strain FUR4, stronger effect = lower value 1.03 | locus YBR171W, strain sec66, stronger effect = lower value 1 | locus YBR279W, strain paf1, stronger effect = lower value 0.933 | locus YCL016C, strain dcc1, stronger effect = lower value 0.92 | locus YCL069W, strain vba3, stronger effect = lower value 0.941 | locus YCR088W, strain abp1, stronger effect = lower value 0.988 | locus YDL005C, strain med2, stronger effect = lower value 1.03 | locus YDL040C, strain nat1, stronger effect = lower value 0.999 | locus YDL185W, strain tfp1, stronger effect = lower value 0.964 | locus YDR001C, strain nth1, stronger effect = lower value 0.999 | locus YDR069C, strain doa4, stronger effect = lower value 0.923 | locus YDR195W, strain ref2 1.12 | locus YDR334W, strain swr1, stronger effect = lower value 0.991 | locus YEL037C, strain rad23, stronger effect = lower value 0.987 | locus YEL061C, strain CIN8 (second series), stronger effect = lower value 0.963 | locus YER016W, strain bim1, stronger effect = lower value 0.957 | locus YER110C, stronger effect = lower value 0.953 | locus YFR010W, strain ubp6, stronger effect = lower value 0.919 | locus YGL078C, strain dbp3, stronger effect = lower value 0.998 | locus YGL167C, strain pmr1, stronger effect = lower value 0.996 | locus YGL227W, strain vid30, stronger effect = lower value 1.04 | locus YGL240W, strain doc1, stronger effect = lower value 0.989 | locus YGR252W, strain gcn5, stronger effect = lower value 0.902 | locus YHR013C, strain ard1, stronger effect = lower value 0.96 | locus YHR079C, strain IRE1 (second series), stronger effect = lower value 0.979 | locus YHR079C, strain IRE1, stronger effect = lower value 0.94 | locus YHR094C, strain hxt1, stronger effect = lower value 0.973 | locus YHR200W, strain rpn10, stronger effect = lower value 0.952 | locus YIL073C, strain SPO22, stronger effect = lower value 0.873 | locus YIL125W, strain kgd1, stronger effect = lower value 0.961 | locus YIR030C, strain dcg1, stronger effect = lower value 0.942 | locus YJL092W, strain hpr5, stronger effect = lower value 0.949 | locus YJL115W, strain asf1, stronger effect = lower value 1.04 | locus YJL129C, strain trk1, stronger effect = lower value 0.973 | locus YJL134W, strain LCB3, stronger effect = lower value 0.929 | locus YJL154C, strain vps35, stronger effect = lower value 1.01 | locus YJL168C, strain set2, stronger effect = lower value 0.971 | locus YJR066W, strain TOR1, stronger effect = lower value 0.909 | locus YKL009W, strain mrt4, stronger effect = lower value 1.11 | locus YKL068W, stronger effect = lower value 0.981 | locus YKL085W, strain MDH1 (second series), stronger effect = lower value 0.968 | locus YKL085W, strain MDH1, stronger effect = lower value 0.968 | locus YKR026C, strain gcn3, stronger effect = lower value 1 | locus YKR091W, strain srl3, stronger effect = lower value 0.998 | locus YLL001W, strain dnm1, stronger effect = lower value 0.932 | locus YLL026W, stronger effect = lower value 0.985 | locus YLL041C, strain sdh2, stronger effect = lower value 0.992 | locus YLR102C, strain apc9, stronger effect = lower value 0.988 | locus YLR113W, strain HOG1, stronger effect = lower value 0.882 | locus YLR258W, strain gsy2, stronger effect = lower value 0.924 | locus YLR357W, strain rsc2, stronger effect = lower value 1.01 | locus YLR370C, strain arc18, stronger effect = lower value 0.988 | locus YLR384C, strain iki3, stronger effect = lower value 1.02 | locus YML120C, strain ndi1, stronger effect = lower value 0.964 | locus YML124C, strain tub3, stronger effect = lower value 0.948 | locus YMR078C, strain ctf18, stronger effect = lower value 0.973 | locus YMR129W, stronger effect = lower value 0.935 | locus YMR263W, strain SAP30, stronger effect = lower value 0.936 | locus YNL067W, strain RPL9B, stronger effect = lower value 0.917 | locus YNL183C, strain NPR1, stronger effect = lower value 0.895 | locus YNL248C, strain rpa49, stronger effect = lower value 0.935 | locus YNL250W, strain rad50, stronger effect = lower value 0.956 | locus YNL271C, strain bni1, stronger effect = lower value 0.947 | locus YNL298W, strain CLA4, stronger effect = lower value 0.963 | locus YNL322C, strain KRE1 (second series), stronger effect = lower value 1.04 | locus YNR049C, strain mso1, stronger effect = lower value 0.986 | locus YOL012C, strain htz1 0.267 | locus YOR001W, strain rrp6, stronger effect = lower value 0.901 | locus YOR070C, strain gyp1, stronger effect = lower value 0.931 | locus YOR080W, strain dia2, stronger effect = lower value 1.03 | locus YOR083W, strain WHI5, stronger effect = lower value 0.909 | locus YOR136W, strain idh2, stronger effect = lower value 0.94 | locus YOR231W, strain MKK1, stronger effect = lower value 0.942 | locus YOR265W, strain rbl2, stronger effect = lower value 0.945 | locus YOR290C, strain snf2, stronger effect = lower value 0.944 | locus YOR316C, strain cot1, stronger effect = lower value 0.979 | locus YPL078C, strain atp4, stronger effect = lower value 0.897 | locus YPL106C, strain sse1, stronger effect = lower value 0.993 | locus YPL240C, strain hsp82, stronger effect = lower value 0.955 | locus YPL256C, strain CLN2, stronger effect = lower value 0.893 | locus YPR119W, strain clb2, stronger effect = lower value 0.956 | locus YPR141C, strain kar3, stronger effect = lower value 0.962 | locus YPR167C, strain met16, stronger effect = lower value 0.939
0.263 (active) and 0.923 (inactive): locus YJL095W, strain BCK1, stronger effect = lower value
